Reference: ChEMBL document CHEMBL3988442, “University of Dundee, Small-Polar-MMV Screening Library” (2021)
Among all 48,000 compounds or so, about 13,000 (27%) showed an effect of 50% or more. The list shows a part of the results.

Each compound was assayed on Wolbachia pipientis (assay: Anti-Wolbachia Cell-Based Screen). Details: 5 µM.
Format: functional
Set-up: scale not given: in the data most compounds retested in dose-response had high values
In the case of `CCc1nc(CN2CCCN(c3cnc4ccccc4n3)CC2)no1`, the “Percent Effect” value is reported as -8.028%. For `Cc1ccccc1C(=O)N1CC(C(=O)NCC2CC2)C2(CCOCC2)C1` (configuration not stated), the “Percent Effect” value was -6.965%. `CC(C)(C)c1n[nH]c(C2CN(C(=O)c3ccsc3)CCO2)n1` (configuration not stated) was tested, and the “Percent Effect” value was -3.296%. `CC(C)CN1CCn2c(nc3cc(C(=O)NC(C)C)ccc32)C1` was tested, and the “Percent Effect” value was 121.2%. `COc1ccc(OCCC(=O)N2CCCC2Cn2cccn2)cc1` (configuration not stated) was tested, and the “Percent Effect” value was 116.7%. In the case of `N[C@@H]1CC[C@@H](NC(=O)c2ccccc2OC(F)(F)C(F)F)C1`, the “Percent Effect” value is reported as 3.993%. For `COc1cccc(OCC(=O)N(C)c2cccnc2)c1`, the “Percent Effect” value was 104.9%. With `Cc1cnc(CN(C)C2CCN(CC(=O)Nc3c(C)n[nH]c3C)C2)o1` (configuration not stated) the “Percent Effect” value was -8.354%. With `Cc1cc(C(=O)N2C[C@@H]3CCCO[C@@H]3[C@H](N(C)C(C)C)C2)c(C)[nH]1` the “Percent Effect” value was -3.882%. For `CCOc1cc(C)ccc1NC(=O)N(C)Cc1cnn(C)c1`, the “Percent Effect” value was 5.553%. In the case of `O=C(C1CC(F)(F)C1)N1C[C@@H]2CN(CC3CCCC3)CCO[C@@H]2C1.O=C(O)C(F)(F)F`, the “Percent Effect” value is reported as 97.34%. In the case of `COc1ccccc1CN1CC[C@H](c2nnc(-c3cncn3C)o2)C1`, the “Percent Effect” value is reported as -5.308%. For `Clc1ccccc1-c1nnc(CSCCN2CCOCC2)o1`, the “Percent Effect” value was -8.486%. For `CS(=O)(=O)NCC1CCCCN1C(=O)c1cccc(C(F)(F)F)c1` (configuration not stated), the “Percent Effect” value was 93.67%. With `CN(C)C1CCN(C(=O)c2cc3c(s2)CCN3C(=O)C2CC2)CC1.O=C(O)C(F)(F)F` the “Percent Effect” value was -3.085%. `O=C1NC(=O)c2c3c(nc(O)c21)CCCC3` was tested, and the “Percent Effect” value was 98.35%. For `COC(=O)C(C)N(Cc1cc(C)on1)C1CC1` (configuration not stated), the “Percent Effect” value was -2.266%. With `Cc1ccc(S(=O)(=O)NC(C)C#N)cc1Br` (configuration not stated) the “Percent Effect” value was -6.675%. `Cn1cc(C(O)CNC(=O)Nc2cc(F)ccc2-n2cccn2)cn1` (configuration not stated) was tested, and the “Percent Effect” value was -4.933%. With `CC(C)(C)c1n[nH]c(C2CN(CCc3ccncc3)CCO2)n1` (configuration not stated) the “Percent Effect” value was 18.66%. In the case of `Cn1cc(C(=O)NCc2ccc(N3CCNC(=O)C3)c(F)c2)cn1`, the “Percent Effect” value is reported as -29.09%. For `Cc1cnn(CC(C)NCC(=O)NCCc2cccs2)c1` (configuration not stated), the “Percent Effect” value was -55.8%. In the case of `COCCc1noc(CN2CCCC2c2c(C)nn(C)c2C)n1` (configuration not stated), the “Percent Effect” value is reported as 1.097%. `Cc1nc(CSCCC(=O)NCC(=O)NC(C)C)cs1` was tested, and the “Percent Effect” value was 3.002%. `Nc1nc2c(c(N3CCCC(c4nnc5ccccn45)C3)n1)CCNC2` (configuration not stated) was tested, and the “Percent Effect” value was -10.49%. For `O=C(NCC1(O)CCOC1)NCC1(c2ccccc2Cl)CCC1` (configuration not stated), the “Percent Effect” value was 17.28%. For `O=C(NCc1cc[nH]n1)NCC(O)COc1cccc(F)c1` (configuration not stated), the “Percent Effect” value was -0.04004%. `O=C(NC1CCC1)[C@@H]1CC[C@@H]2[C@@H](CCN2CCc2ccccc2)O1.O=C(O)C(F)(F)F` was tested, and the “Percent Effect” value was -17.29%. For `CCS(=O)(=O)c1ccccc1N1CCC(NC(C)=O)CC1`, the “Percent Effect” value was -10.39%. `COc1ccc(C(C)N2CCC(CO)CC2)cc1Cl` (configuration not stated) was tested, and the “Percent Effect” value was 2.465%. In the case of `COc1ccc(C(=O)N(C)Cc2cc(C)on2)c(F)c1`, the “Percent Effect” value is reported as 9.615%. For `CCC(CC)C(CNC(=O)Nc1cnn(CCOC)c1)N(C)C` (configuration not stated), the “Percent Effect” value was -1.824%. `Cc1cnc(CNC(=O)[C@@]23CCO[C@@H]2CCNC3)cn1.O=C(O)C(F)(F)F` was tested, and the “Percent Effect” value was 84.34%. For `CN(Cc1ccccc1Cl)C(=O)c1cc(CN2CCC(O)CC2)on1`, the “Percent Effect” value was -7.03%. For `Cc1nonc1NC(=O)C1SCCc2sccc21` (configuration not stated), the “Percent Effect” value was -12.22%. `Cc1nc2c(c(N3CCC(O)(Cn4ccnc4)CC3)n1)CCNCC2` was tested, and the “Percent Effect” value was -21.19%. For `Cc1ccc(NS(=O)(=O)c2cc(C(=O)O)oc2C)c(Br)c1`, the “Percent Effect” value was 0.9383%. For `O=C(C[S+]([O-])Cc1csc(C2CCCC2)n1)NC1CCCC1` (configuration not stated), the “Percent Effect” value was -2.557%. In the case of `Cc1ccc(S(=O)(=O)NC2CC2)cc1C`, the “Percent Effect” value is reported as 3.676%. In the case of `CC(C)C(C)NC(=O)CCN1C(=O)CCc2cc(F)ccc21` (configuration not stated), the “Percent Effect” value is reported as -7.908%. In the case of `CC(C)(C)Nc1c(C2CCN(C(=O)C(C)(C)C)CC2)nc2ccccn12`, the “Percent Effect” value is reported as 124.8%. For `CC(C)CNC(=O)c1ccc(NC(=O)NC(C)(C)CO)cc1Cl`, the “Percent Effect” value was -9.16%. With `Cc1cc(NC(=O)c2ccc(N3CCOCC3)c(C)c2)[nH]n1` the “Percent Effect” value was 7.693%. In the case of `CCN(CC)CCn1ccnc1-c1cccc(C#N)c1`, the “Percent Effect” value is reported as 11.68%. With `Cc1cnn(CC(=O)N2CCCN(Cc3cnn(C(C)C)c3)CC2)c1` the “Percent Effect” value was 117.3%. For `NC(=O)c1cccc(CCNCc2cnc(C3CCC3)s2)c1`, the “Percent Effect” value was -3.682%. In the case of `CCC(C)(C)NC(=O)c1ncn2c1CN(C)S(=O)(=O)c1ccccc1-2.O=C(O)C(F)(F)F`, the “Percent Effect” value is reported as 117.1%. In the case of `CCOc1cc(CNC(=O)c2cc(-c3ccccn3)no2)ccn1`, the “Percent Effect” value is reported as -5.804%. With `CN1CCCC2(CCN(Cc3cncn3C3CCCCC3)C2)C1=O` (configuration not stated) the “Percent Effect” value was -0.6007%. With `c1cnc(NCc2n[nH]c3c2CCN(Cc2cccnc2)C3)nc1` the “Percent Effect” value was -6.284%. For `O=C(O)C(F)(F)F.c1ccc(N2CCOC3(CCCN(c4nncs4)C3)C2)nc1` (configuration not stated), the “Percent Effect” value was -13.18%. `CCN1CCN(Cc2c(-c3ccco3)[nH]c3ncccc23)CC1` was tested, and the “Percent Effect” value was 126%. With `CC(C)(C)C(=O)N[C@H]1C[C@@H](Cc2cc(CN3CCOCC3)on2)C1(C)C` the “Percent Effect” value was -2.41%. With `COc1ccc(C)cc1-n1cnnc1CC1CCNCC1` the “Percent Effect” value was 5.267%. `CCC(C)NC(=O)CCc1ccnc2ccccc12` (configuration not stated) was tested, and the “Percent Effect” value was 0.4358%. `COc1ccc(-n2ccnc2-c2cnc(C(C)C)nc2)cc1C(=O)O` was tested, and the “Percent Effect” value was -1.473%. With `CCN(CC(=O)NCCc1nc(C)no1)Cc1ccc(Cl)cc1` the “Percent Effect” value was -3.181%. For `CC(NC(=O)CCn1cccn1)c1ccc2c(c1)OCCO2` (configuration not stated), the “Percent Effect” value was 98%. For `CCCOC1CCCN(C(=O)c2ccnc(N3CCN(C)CC3)c2)C1` (configuration not stated), the “Percent Effect” value was -2.412%. In the case of `CCc1ccc(C2CCCN2C(=O)NCC(=O)NCC(C)C)o1` (configuration not stated), the “Percent Effect” value is reported as -83.92%. `CNC(=O)C1CN(c2ccnc(C)n2)CCN1Cc1ccccc1` (configuration not stated) was tested, and the “Percent Effect” value was 49.78%. `CCN1C(=O)[C@H]2CN(Cc3cccnc3)C[C@H]2C12CCN(C(C)=O)CC2` was tested, and the “Percent Effect” value was -22.31%. In the case of `Cc1cnn(CC2CCCCN2C(=O)c2cc(C(N)=O)cs2)c1` (configuration not stated), the “Percent Effect” value is reported as 3.915%. In the case of `COc1cc(F)c(-n2cnc(CCNC(C)=O)c2)cc1F`, the “Percent Effect” value is reported as -17.55%. `FC(F)(F)CCc1ncnn1-c1ccc2c(c1)OCO2` was tested, and the “Percent Effect” value was -6.748%. `Cc1[nH]nc(CCC(=O)N2CCOC(CCc3ccccc3)C2)c1C` (configuration not stated) was tested, and the “Percent Effect” value was -1.139%. `O=C(C1CCOCC1)N1CCc2ncnc(-c3ccccc3)c2CC1` was tested, and the “Percent Effect” value was -2.988%. With `Cc1nn(C)cc1-c1ccnc(N2CCSCC2)n1` the “Percent Effect” value was -11.35%. In the case of `OCCN(Cc1cccnc1)c1ccc(Cl)cn1`, the “Percent Effect” value is reported as -7.592%. In the case of `COCCN1CCC1c1cc(NC2CCCC2)nc(C)n1` (configuration not stated), the “Percent Effect” value is reported as 74.49%. In the case of `O=C(c1ccc(F)cc1F)N1C[C@@H](O)[C@H](N2CCOCC2)C1`, the “Percent Effect” value is reported as 7.48%. In the case of `Cc1cc(CN(C)Cc2ncc(C(C)(C)C)o2)no1`, the “Percent Effect” value is reported as 71.54%. In the case of `CC(C)(C)CN1CCN2C(=O)N(C3CCCCC3)C[C@H]2C1`, the “Percent Effect” value is reported as -7.444%. With `Cn1nc(COc2cccnc2)c2c1CCN(c1ncccn1)C2` the “Percent Effect” value was 87.22%. With `COc1ccc(F)cc1S(=O)(=O)N1CCC(OC)CC1` the “Percent Effect” value was 11.35%. With `Cc1cc2c(cc1C(=O)N1CC[C@H](CO)[C@@H](O)C1)OCCO2` the “Percent Effect” value was -2.803%. In the case of `CC1=C(c2ccc(C)cc2)S(=O)(=O)N=C1N1CCc2ccccc21`, the “Percent Effect” value is reported as 130.8%. `Cc1cc(C)c(CN2CCCC23Cc2ccccc2CNC3=O)c(C)c1` (configuration not stated) was tested, and the “Percent Effect” value was 111.5%. In the case of `NC(=O)C1(CCCc2ccncc2)CCCN1` (configuration not stated), the “Percent Effect” value is reported as 96.03%. With `COC(=O)N1CCCN(C(=O)NC2CCc3ccccc3C2)CC1` (configuration not stated) the “Percent Effect” value was -2.418%. `OC1(CN(Cc2cccnc2)C2CCCCC2)CNCCOC1` (configuration not stated) was tested, and the “Percent Effect” value was 96.56%. In the case of `CC(C(=O)N(C)C1CCCCC1)S(=O)(=O)Cc1csc(-c2cccs2)n1` (configuration not stated), the “Percent Effect” value is reported as -23.89%. `CCNc1cc2c(nn1)CCN(C(=O)c1ccc3cc[nH]c3c1)C2` was tested, and the “Percent Effect” value was 0.8681%. In the case of `O=C(c1cnccn1)N1CCCC(Cc2cccc3ncccc23)C1` (configuration not stated), the “Percent Effect” value is reported as 146.1%. In the case of `O=C(CN1CC(c2nc(-c3cccs3)no2)C1)NCC1CCCO1.O=C(O)C(=O)O` (configuration not stated), the “Percent Effect” value is reported as 11.99%. With `O=C(NCCN1CCNC1=O)c1cnc(-c2cccnc2)nc1` the “Percent Effect” value was 91.56%. In the case of `COc1ccc(F)c(CN2CCCC(O)(CNC3CCCCC3)C2=O)c1` (configuration not stated), the “Percent Effect” value is reported as -6.817%. For `O=C1CCNc2ccc(F)cc2CN1Cc1ccccc1`, the “Percent Effect” value was 102.2%. With `Cc1cc(C)nc(CNC(=O)C(c2cccnc2)N2CCOCC2)n1` (configuration not stated) the “Percent Effect” value was 12.66%. `Cc1cnc2n(c1=O)CC(C(=O)Nc1ccccc1Cl)CS2` (configuration not stated) was tested, and the “Percent Effect” value was -3.995%. In the case of `COCC(=O)Nc1ccc(-c2noc([C@@H]3CCCN3CC(C)C)n2)cn1`, the “Percent Effect” value is reported as 49.09%. `Cc1nc(N2CCOCC2)nc2c1CN(C(=O)C(C)C)CC2` was tested, and the “Percent Effect” value was 99.02%.
